Where “and” joins values, the source holds several entries; their conditions need not be identical. Equal entries are not always repeated. Records with an inconclusive call do not appear. Some structures have more than one record in an assay (separate samples or runs), and their calls can disagree. Calls of active or inactive are those of the source. Unless noted, the call rests on the fitted dose curve.
How the values were obtained:
[1] = Nuclear factor erythroid 2-related factor 2/antioxidant responsive element (Nrf2/ARE) small molecule agonists: qHTS cell viability counter screen in human keratinocytes (AID 1919968; active means well fitted curve in the direction sought with a large enough effect in the repeat runs; an effect the other way counts as inactive or inconclusive; further: nearly all actives have a fitted effect of over 55% in size; further: potency means the concentration at half of the fitted maximal effect)
Outline: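 After a 5 h attachment period, ARE-reporter keratinocytes were dosed with compounds in DMSO and then cultured 23 h at 37 C. Cell viability came from CellTiter-Fluor signal read after a further 1 h.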

[2] = Nuclear factor erythroid 2-related factor 2/antioxidant responsive element (Nrf2/ARE) small molecule agonists: luciferase reporter gene qHTS assay in human keratinocytes (AID 1919969); further: nearly all actives have a fitted effect of over 35% in size; further: potency means the concentration at half of the fitted maximal effect
[3] = target: Gonadotropin-releasing hormone receptor (Homo sapiens) (UniProt P30968); experiment: Human gonadotropin-releasing hormone receptor (GnRHR) small molecule agonists, calcium flux assay in GnRHR-HEK293 cells (AID 1920063); further: nearly all actives have a fitted effect of over 35% in size
Chain of Gonadotropin-releasing hormone receptor (Homo sapiens) (P30968 whole entry, looked up): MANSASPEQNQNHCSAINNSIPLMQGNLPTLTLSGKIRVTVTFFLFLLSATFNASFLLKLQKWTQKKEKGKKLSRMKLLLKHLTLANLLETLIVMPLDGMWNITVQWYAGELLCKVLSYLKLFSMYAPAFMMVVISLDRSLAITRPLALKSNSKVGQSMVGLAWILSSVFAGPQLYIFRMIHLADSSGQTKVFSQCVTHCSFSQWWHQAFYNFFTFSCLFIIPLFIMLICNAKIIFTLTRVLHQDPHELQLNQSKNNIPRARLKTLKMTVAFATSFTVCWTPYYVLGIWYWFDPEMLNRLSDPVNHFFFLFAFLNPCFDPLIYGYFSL
Outline: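 We seeded human GnRHR-expressing HEK293 cells for 18 hours, loaded them with calcium dye for an hour at 37 C, added test compounds, and recorded fluorescence intensity kinetically for three minutes.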

[4] = G protein-coupled receptor (GPCR) small molecule agonists, calcium flux assay: HEK293 wild type cell line counter screen (AID 1920065)
Outline: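 Calcium-sensitive dye, loaded 1 h at 37 C into cells cultured 18 h, reports compound-evoked calcium release as fluorescence (Ex/Em 480/540), measured over 3 min. Agonist mode; 15-point titrations, triplicate.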

[5] = p53 small molecule agonists, cell-based qHTS assay with human liver microsomes (AID 1963577)
Outline: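 Compounds act here after metabolic activation: human liver microsomes and NADPH, both at 0.5 mg/mL final, were co-added to p53RE-bla cells. Incubation ran 16 h at 37 C, followed by LiveBLAzer detection.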

[6] = p53 small molecule agonists, cell-based qHTS assay with rat liver microsomes (AID 1963578); further: potency means the concentration at half of the fitted maximal effect
Outline: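 Read-out is beta-lactamase reporter fluorescence (LiveBLAzer, 2 h, room temperature, dark) in p53RE-bla cells treated 16 h at 37 C with compound, rat liver microsomes and NADPH, both 0.5 mg/mL final.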

[7] = p53 small molecule agonists, cell-based qHTS assay with human liver microsomes: qHTS cell viability counter screen (AID 1963579); further: nearly all actives have a fitted effect of over 45% in size
Outline: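 Cells carrying the p53 response-element beta-lactamase reporter are treated for 16 h at 37 C with test compounds in the presence of human liver microsomes and NADPH (both 0.5 mg/mL final); ATP-based CellTiter-Glo luminescence then reports viability.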

[8] = p53 small molecule agonists, cell-based qHTS assay with rat liver microsomes: qHTS cell viability counter screen (AID 1963580); further: nearly all actives have a fitted effect of over 45% in size
Outline: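 p53RE-bla HCT-116 cells were exposed 16 h at 37 C to compounds with rat liver microsomes (0.5 mg/mL) and NADPH (0.5 mg/mL). Viability was measured in the same wells as ATP content by CellTiter-Glo luminescence.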

[9] = target: 5-hydroxytryptamine receptor 2A (Homo sapiens) (UniProt P28223); experiment: 5-hydroxytryptamine receptor 2A (HTR2A) small molecule antagonists, cell-based qHTS assay (AID 1963586); further: nearly all actives have a fitted effect of over 45% in size
Chain of 5-hydroxytryptamine receptor 2A (Homo sapiens) (P28223 whole entry, looked up): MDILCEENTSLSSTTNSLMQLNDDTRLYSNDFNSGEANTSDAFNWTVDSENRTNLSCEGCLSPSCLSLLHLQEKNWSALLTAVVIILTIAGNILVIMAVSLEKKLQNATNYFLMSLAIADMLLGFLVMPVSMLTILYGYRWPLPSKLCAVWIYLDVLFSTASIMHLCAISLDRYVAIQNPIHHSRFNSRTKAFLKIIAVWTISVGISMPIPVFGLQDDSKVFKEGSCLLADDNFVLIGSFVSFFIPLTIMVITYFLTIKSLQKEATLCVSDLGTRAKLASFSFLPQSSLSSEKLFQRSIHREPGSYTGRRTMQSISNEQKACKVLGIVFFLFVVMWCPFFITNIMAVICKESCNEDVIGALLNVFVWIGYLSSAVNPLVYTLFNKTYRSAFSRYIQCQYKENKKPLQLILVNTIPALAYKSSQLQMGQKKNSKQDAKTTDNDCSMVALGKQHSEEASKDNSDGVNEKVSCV
Outline: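 Antagonist-mode intracellular calcium assay: DOI (4 nM) added after 5 min compound pre-incubation at room temperature to dye-loaded HTR2A-CHO cells. Fluorescence followed for 3 min, sampled every second.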

[10] = target: 5-hydroxytryptamine receptor 2A (Homo sapiens) (UniProt P28223); experiment: 5-hydroxytryptamine receptor 2A (HTR2A) small molecule agonists, cell-based qHTS assay (AID 1963587); further: nearly all actives have a fitted effect of over 30% in size; further: potency means the concentration at half of the fitted maximal effect
Outline: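 CHO cells stably expressing human HTR2A, plated 18 h, loaded with calcium dye 1 h at 37 C. Agonist mode: compounds added and intracellular calcium fluorescence recorded kinetically for 2 min at 1 sec intervals.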

[11] = target: Muscarinic acetylcholine receptor M1 (Homo sapiens) (UniProt P11229); experiment: Cholinergic receptor muscarinic 1 (CHRM1) small molecule antagonists, cell-based qHTS assay (AID 1963588); further: nearly all actives have a fitted effect of over 40% in size
Chain of Muscarinic acetylcholine receptor M1 (Homo sapiens) (P11229 whole entry, looked up): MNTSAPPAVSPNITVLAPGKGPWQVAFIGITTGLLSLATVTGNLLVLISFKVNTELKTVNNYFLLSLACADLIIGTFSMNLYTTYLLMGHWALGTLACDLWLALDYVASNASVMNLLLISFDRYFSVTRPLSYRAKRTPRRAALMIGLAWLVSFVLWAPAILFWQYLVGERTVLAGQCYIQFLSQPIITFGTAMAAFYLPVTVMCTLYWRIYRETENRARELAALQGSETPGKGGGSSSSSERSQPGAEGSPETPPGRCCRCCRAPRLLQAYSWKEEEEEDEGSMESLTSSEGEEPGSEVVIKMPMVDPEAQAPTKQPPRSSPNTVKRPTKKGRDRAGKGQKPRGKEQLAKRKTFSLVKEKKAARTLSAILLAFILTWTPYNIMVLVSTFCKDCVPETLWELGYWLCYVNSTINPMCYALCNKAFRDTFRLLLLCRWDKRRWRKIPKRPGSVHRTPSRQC
Outline: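 CHRM1-CHO calcium-flux assay, antagonist mode. Cells were seeded 18 h, dye-loaded 1 h at 37 C and given compound for 5 min at RT, then acetylcholine was added at 50nM. FDSS fluorescence was read 3 min; 15 concentrations, three runs.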

[12] = target: Muscarinic acetylcholine receptor M1 (Homo sapiens) (UniProt P11229); experiment: Cholinergic receptor muscarinic 1 (CHRM1) small molecule agonists, cell-based qHTS assay (AID 1963589); further: nearly all actives have a fitted effect of over 35% in size
Outline: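 Measures agonist-induced intracellular calcium rise. Stable human CHRM1 CHO line, 1 h dye load at 37 C, compounds from DMSO, kinetic fluorescence read.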

[13] = cAMP Responsive Elements (CRE) small molecule agonists, cell-based qHTS assay (AID 1963590)
Outline: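 A CRE-responsive beta-lactamase reporter in HEK 293T cells was used. Treatment ran 3 h at 37 C; detection used LiveBLAzer B/G FRET substrate for 2 h at room temperature.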

[14] = cAMP Responsive Elements (CRE) small molecule antagonists, cell-based qHTS assay (AID 1963591; active means well fitted inhibition curve with a large enough effect in the signal ratio in the repeat runs, not every such curve was filed as active; the % refers to the signal ratio)
Outline: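 HEK293T cells carrying a CRE-driven beta-lactamase reporter receive compound and NKH477 (0.25 uM final) for 3 h. Fluorescence from LiveBLAzer B/G FRET substrate is read after 2 h at room temperature.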

[15] = target: Beta-2 adrenergic receptor (Homo sapiens) (UniProt P07550); experiment: Adrenergic beta2 receptor (ADRB2) small molecule antagonists, cell-based qHTS assay (AID 1963592); further: series mostly up to about 92 µM; nearly all actives have a fitted effect of over 50% in size
Chain of Beta-2 adrenergic receptor (Homo sapiens) (P07550 whole entry, looked up): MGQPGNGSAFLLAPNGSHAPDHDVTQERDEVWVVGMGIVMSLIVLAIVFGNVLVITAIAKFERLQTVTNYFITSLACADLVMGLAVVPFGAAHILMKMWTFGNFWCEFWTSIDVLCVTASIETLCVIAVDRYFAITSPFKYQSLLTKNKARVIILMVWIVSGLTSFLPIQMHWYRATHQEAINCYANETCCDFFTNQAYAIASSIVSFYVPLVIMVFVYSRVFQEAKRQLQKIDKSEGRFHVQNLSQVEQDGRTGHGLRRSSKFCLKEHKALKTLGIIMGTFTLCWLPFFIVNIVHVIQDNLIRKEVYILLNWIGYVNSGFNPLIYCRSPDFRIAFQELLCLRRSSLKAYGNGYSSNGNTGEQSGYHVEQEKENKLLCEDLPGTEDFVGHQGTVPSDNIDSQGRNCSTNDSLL
Outline: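 Cells (CHO, stable ADRB2 overexpression) incubated 18-20hr at 37C; compounds added from DMSO; agonist mix (1nM isoproterenol, 100uM IBMX, 25uM Ro-20-1724) added; 0.5hr RT; d2-cAMP and anti-cAMP-cryptate added; 1hr RT; 665/615 nm read.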

[16] = target: Beta-2 adrenergic receptor (Homo sapiens) (UniProt P07550); experiment: Adrenergic beta2 receptor (ADRB2) small molecule agonists, cell-based qHTS assay (AID 1963593);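 further: CHO cells stably overexpressing human ADRB2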
Outline: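 CHO cells stably over-expressing ADRB2 were plated overnight at 37C, then dosed with compounds plus a stimulation mix containing 100uM IBMX and 25uM Ro-20-1724 for 0.5hr at room temperature. cAMP was measured by HTRF competition, 1hr.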

[17] = target: D(2) dopamine receptor (Homo sapiens) (UniProt P14416); experiment: Dopamine D2 receptor (DRD2) small molecule agonists, cell-based qHTS assay (AID 1963594); further: nearly all actives have a fitted effect of over 35% in size
Chain of D(2) dopamine receptor (Homo sapiens) (P14416 whole entry, looked up): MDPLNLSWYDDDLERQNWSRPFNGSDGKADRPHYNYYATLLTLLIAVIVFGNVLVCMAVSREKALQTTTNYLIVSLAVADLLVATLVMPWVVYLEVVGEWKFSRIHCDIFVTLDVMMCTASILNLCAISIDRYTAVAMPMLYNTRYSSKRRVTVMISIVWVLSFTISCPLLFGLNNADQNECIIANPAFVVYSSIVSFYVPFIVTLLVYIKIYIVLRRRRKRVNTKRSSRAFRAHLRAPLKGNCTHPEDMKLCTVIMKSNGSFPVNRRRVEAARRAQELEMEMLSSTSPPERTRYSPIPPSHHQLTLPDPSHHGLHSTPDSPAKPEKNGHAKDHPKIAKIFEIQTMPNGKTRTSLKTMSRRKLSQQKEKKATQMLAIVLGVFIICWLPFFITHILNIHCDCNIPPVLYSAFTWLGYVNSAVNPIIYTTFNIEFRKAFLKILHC
Outline: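 HEK293 cells stably expressing human DRD2, pre-treated with PDE inhibitor Ro20-1724 (0.1 mM final) and compound 10 min at room temperature, then stimulated with NKH477 (200nM […]) for 30 min. cAMP read by HTRF (665/620 nm).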

[18] = target: D(2) dopamine receptor (Homo sapiens) (UniProt P14416); experiment: Dopamine D2 receptor (DRD2) small molecule antagonists, cell-based qHTS assay (AID 1963595; active means well fitted inhibition curve with a large enough effect in the signal ratio in the repeat runs, with a control signal flat; the % refers to the signal ratio)
Outline: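 HEK293 cells stably expressing DRD2 were preincubated with 0.1 mM Ro20-1724, then with compound for 10 min at room temperature. Cells were stimulated with 200 nM NKH477 plus 12 nM quinpirole for 30 min, and cAMP was read by HTRF.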

[19] = target: KiSS-1 receptor (Homo sapiens) (UniProt Q969F8); experiment: Human kisspeptin (KISS1R) small molecule agonists, calcium flux assay in KISS1R-HEK293 cells (AID 1920064; active means well fitted curve in the direction sought with a large enough effect in the repeat runs; an effect the other way counts as inactive or inconclusive)
Chain of KiSS-1 receptor (Homo sapiens) (Q969F8 whole entry, looked up): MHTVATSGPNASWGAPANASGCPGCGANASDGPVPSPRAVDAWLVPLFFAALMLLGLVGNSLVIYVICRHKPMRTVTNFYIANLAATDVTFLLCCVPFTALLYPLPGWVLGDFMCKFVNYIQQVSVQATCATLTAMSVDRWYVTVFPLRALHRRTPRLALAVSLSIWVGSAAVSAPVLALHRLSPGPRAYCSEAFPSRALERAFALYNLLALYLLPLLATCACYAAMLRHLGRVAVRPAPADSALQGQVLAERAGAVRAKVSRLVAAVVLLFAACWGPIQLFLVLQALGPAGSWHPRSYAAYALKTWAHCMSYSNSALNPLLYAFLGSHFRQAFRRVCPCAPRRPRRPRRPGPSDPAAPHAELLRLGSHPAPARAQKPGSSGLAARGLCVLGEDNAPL
Outline: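 Kinetic calcium assay, 1 s sampling over 3 min at Ex/Em 480/540, in HEK293 cells engineered with human KISS1R; compounds delivered in DMSO after 1 h dye loading.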

[20] = p53 small molecule agonists, cell-based qHTS assay: qHTS cell viability counter screen (AID 1963581); further: nearly all actives have a fitted effect of over 45% in size; further: potency means the concentration at half of the fitted maximal effect
Outline: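 Following 5 h attachment, HCT-116 p53RE-bla cells took up compound for 16 h at 37 C; the reporter was read with B/G FRET substrate (2 h RT), and viability then via CellTiter-Glo ATP luminescence.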

Measured: Potency

O=C(O)c1ccc(O)cc1
not listed: [19] | [20]
inactive: all other assays above

CC(=O)CCC=C(C)C
not listed: [3]
inactive: all other assays above

CC1(C)O[C@@H]2C[C@H]3[C@@H]4C[C@H](F)C5=CC(=O)CC[C@]5(C)[C@H]4[C@@H](O)C[C@]3(C)[C@]2(C(=O)CO)O1
not listed: [9] | [10] | [11] | [12] | [14] | [16] | [19]
inactive: all other assays above

Cc1cc(=O)oc2cc(O)ccc12
active: [6] 36.3 µM and 22.9 µM
not listed: [4] | [9] | [12] | [14] | [19]
inactive: all other assays above

C#CC1(O)CC[C@H]2[C@@H]3CCC4=CCCC[C@@H]4[C@H]3CC[C@@]21C (stereo not given in full)
27.3 µM (active) and inactive: [1]
54.9 µM (active) and inactive: [10]
40.8 µM (active) and inactive: [20]
not listed: [3] | [9]
inactive: all other assays above

CCC(C)C=O (stereo not given)
not listed: [4] | [19]
inactive: all other assays above

O=S(=O)(O)c1ccc2ccccc2c1
not listed: [4] | [19] | [20]
inactive: all other assays above

CCCCNC(N)=O
not listed: [3] | [14] | [15]
inactive: all other assays above

CCCCNS(=O)(=O)c1ccccc1
not listed: [3] | [10]
inactive: all other assays above

F[B-](F)(F)F
inactive and 31.1 µM (active): [1]
not listed: [5] | [6] | [17] | [19] | [20]
inactive: all other assays above

CC(=O)/C=C/C1=C(C)CCCC1(C)C
not listed: [5] | [6] | [16] | [19]
inactive: all other assays above

O=C(Nc1ccccc1SSc1ccccc1NC(=O)c1ccccc1)c1ccccc1
active: [1] 6.14 µM and 6.11 µM | [2] 4.88 µM and 6.11 µM
not listed: [6] | [13] | [14] | [19]
inactive: all other assays above
